Structures are written as SMILES. Inconclusive results are not listed. The source made the active and inactive calls. Unless noted, how the calls were made is not given here.

The nature of experiment [1]: qHTS profiling for inhibitors of Plasmodium falciparum (HB3) proliferation (AID 743324; active means well fitted curve in the direction sought with a large enough effect; an effect the other way counts as inactive or inconclusive;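 further: 100% = DMSO vehicle wells and 0% = artemisinin-treated control wells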). Particulars: Plasmodium falciparum HB3 blood-stage proliferation; at 28.7 µM (top of the series) unless noted. The essentials: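 P. falciparum HB3 grown in erythrocytes (0.3% parasitemia, 2.5% hematocrit final) with compound for 72 h at 37 C, 5% CO2. Parasite DNA detected by SYBR Green after saponin/triton lysis overnight; normalized to 0.29 uM artemisinin and DMSO.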
A general note: qHTS replaces the single test concentration by a dilution series.

A short description of experiment [2]: qHTS profiling of the MIPE4 collection as inhibitors of Plasmodium falciparum (3D7) proliferation (AID 743344).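 Further: scaled between DMSO vehicle wells and 0.29 µM artemisinin as full inhibition.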 The settings on record: P. falciparum 3D7 in erythrocytes, SYBR Green DNA fluorescence, 72 h. The essentials:
(§1)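 Erythrocytes infected with P. falciparum (0.3% parasitemia, 2.5% hematocrit) incubated with compounds 72 h at 37 C, 5% CO2. Lysis with saponin/Triton buffer containing SYBR Green I, overnight at room temperature in the dark; DNA fluorescence (485/535 nm) normalised to 0.29 uM artemisinin and DMSO.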

Experiment [3] is described as follows: qHTS profiling of the MIPE4 collection as inhibitors of Plasmodium falciparum (DD2) proliferation (AID 743345). The settings on record: P. falciparum Dd2 in erythrocytes, SYBR Green DNA, 72 h. The essentials: as §1
Experiment [4] can be described thus: qHTS profiling of the MIPE4 collection as inhibitors of Plasmodium falciparum (DD2) proliferation (Rep 2) (AID 743346). Particulars: P. falciparum Dd2 in erythrocytes, SYBR Green DNA, 72 h. In a few lines: as §1
The nature of experiment [5]: qHTS profiling of the MIPE4 collection as inhibitors of Plasmodium falciparum (HB3) proliferation (AID 743347).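 Further: plate controls were DMSO vehicle wells for no effect and artemisinin wells for full effect.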 The settings on record: P. falciparum HB3 in erythrocytes, SYBR Green DNA, 72 h. In a few lines: as §1
Experiment [6] can be described thus: High-throughput drug toxicity screening in the BPDCN cell line Gen2.2 (AID 1224824).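 Further: cells exposed to compounds for 48 h before reading.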 The settings on record: Gen2.2 BPDCN cells; at 45.8 µM (top of the series) unless noted. The essentials: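 Readout is ATP luminescence from Gen2.2 cells after two days of drug exposure in serum-containing medium at 37 °C. Values express percent activity, with vehicle defining full signal and 9.2 uM bortezomib defining zero.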

A short description of experiment [7]: High-throughput drug toxicity screening in the BPDCN cell line Cal-1 (AID 1224825). The settings on record: Cal-1 BPDCN cell viability, qHTS; at 45.8 µM (top of the series) unless noted. In a few lines: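 Cal-1 cells, 500 per well in phenol-red-free RPMI with 10% FBS, exposed to compounds for 48 hours at 37C, 5% CO2. Viability read by CellTiter-Glo luminescence; percent activity normalized to DMSO (100%) and 9.2 uM bortezomib final (0%).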

Experiment [8] can be described thus: qHTS assay for measurement of the activity of small molecule inhibitors on Zika virus induced Caspase-3 activity in human iPSC derived neural progenitor cells (hNPCs) (AID 1224857; active means well fitted curve in the direction sought with a large enough effect; an effect the other way counts as inactive or inconclusive; further: % of control where 0% means no effect; nearly all actives have a fitted effect of over 65% in size). In a few lines:
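In medium with heparin 2 ug/ml and cyclopamine 2 uM, hNPCs (350 cells/well) received compound for one hour and then Zika virus at 2 FFU/cell; caspase activity was measured by Caspase-Glo 3/7 luminescence 6 h post-infection.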

Experiment [9] is described as follows: qHTS assay for measurement of the activity of small molecule inhibitors on Zika virus induced Caspase-3 activity in human astrocytoma cells (AID 1224859; active means well fitted curve in the direction sought with a large enough effect; an effect the other way counts as inactive or inconclusive;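 further: plate controls were ZIKV-infected untreated cells for no effect and uninfected cells for full effect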). The essentials:
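A cell-based luminescent caspase-3/7 assay used SNB-19 cells infected with ZIKV (2 FFU/cell) for 6 h following 1 h compound pretreatment.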

Experiment [10] is described as follows: qHTS Screen of the MIPE 4.0 Collection Against Ewings Sarcoma (RDES) (AID 1259252; active means well fitted curve in the direction sought with a large enough effect; an effect the other way counts as inactive or inconclusive; further: nearly all actives have a fitted effect of over 35% in size; further: potency means the concentration at half of the fitted maximal effect). The essentials:
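Log-phase cells in RPMI with 5% FBS attached for 4 h, then received compounds as a titration for 48 h at 37C, 5% CO2. Viability was read by CellTiter-Glo luminescence and normalized to DMSO and no-cell wells.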

[11] abbreviates: at 28.5 µM (top of the series) unless noted.

Consider `Cc1csc(-c2nnc(Nc3ccc(Oc4ncccc4-c4ccnc(N)n4)cc3)c3ccccc23)c1`, for which the remaining proliferation (% of control), lower = more inhibition in [1] turned out to be 51.2%. In experiment [2] (setting [11]), the parasite growth, % of DMSO control came out at 38.3%. For the same compound, the parasite growth remaining, % of DMSO control (lower = more inhibition) in experiment [3] (setting [11]) was determined as 81.1%. Also, the parasite growth, % of control (lower = inhibition) in experiment [4] (setting [11]) came out at 47.8%. In experiment [5] (setting [11]), the growth, % of control was found to be 26.8%. The cell viability, % of control (lower = more cytotoxic) in experiment [6] was 24.7%. Besides, in experiment [7], the viability (% of control) amounted to 13.3%. For the same compound, the Potency entry in [8] and in experiment [9] was “inactive” throughout. Besides, in experiment [10], the Potency was 29.6 nM (active).

For the compound `C=C[C@@H]1CN2CCC1C[C@@H]2C(O)c1ccnc2ccc(OC)cc12` (stereo partly specified), in experiment [1], the remaining proliferation (% of control), lower = more inhibition amounted to 2.91%. The parasite growth, % of DMSO control in [2] (setting [11]) is 8.37%. Besides, the parasite growth remaining, % of DMSO control (lower = more inhibition) in experiment [3] (setting [11]) stood at 9.53%. In experiment [4] (setting [11]), this compound yielded a parasite growth, % of control (lower = inhibition) of 12%. Further, the growth, % of control in experiment [5] (setting [11]) came to 3.29%. Besides, the cell viability, % of control (lower = more cytotoxic) in experiment [6] was determined as 130%. The viability (% of control) in experiment [7] was 86%. Moreover, the Potency entry in experiment [8] and in experiment [9] was “inactive” in each case. Further, the Potency in experiment [10] was 3720 nM (active).

Regarding `Clc1ccc(COC(Cn2ccnc2)c2ccc(Cl)cc2Cl)c(Cl)c1` (stereo unspecified), the remaining proliferation (% of control), lower = more inhibition in [1] was -0.548%. The parasite growth, % of DMSO control turned out to be 4.92% in experiment [2] (at 9.64 µM (top of the series)) and 5.47% in experiment [2] (at 28.5 µM (top of the series)). In addition, the parasite growth remaining, % of DMSO control (lower = more inhibition) in experiment [3] (at 9.64 µM (top of the series)) was found to be 11.2%; in [3] (at 28.5 µM (top of the series)), 6.56%. Besides, the values for the parasite growth, % of control (lower = inhibition) in experiment [4] (at 9.64 µM (top of the series)) and in [4] (at 28.5 µM (top of the series)) were 19.2% and 12.3%, respectively. For the same compound, the results for the growth, % of control in [5] (at 9.64 µM (top of the series)) and in [5] (at 28.5 µM (top of the series)) were 8.03% and 5.5%, respectively. Moreover, the cell viability, % of control (lower = more cytotoxic) in [6] was found to be 90.5%. For the same compound, the viability (% of control) in [7] was 72.7%. The Potency entry in experiment [8] and in experiment [9] was “inactive” each time. In addition, the Potency in [10] was 26400 nM (active).

In turn, `CC[C@H](NC(=O)[C@H](C)NC)C(=O)N1C[C@@H](O)C[C@H]1Cc1c(-c2[nH]c3cc(F)ccc3c2C[C@H]2C[C@H](O)CN2C(=O)[C@H](CC)NC(=O)[C@H](C)NC)[nH]c2cc(F)ccc12` displayed a parasite growth, % of DMSO control in [2] (setting [11]) of 4.9%. This compound also returned a parasite growth remaining, % of DMSO control (lower = more inhibition) in [3] (setting [11]) of 8.23%. Further, the parasite growth, % of control (lower = inhibition) in [4] (setting [11]) turned out to be 6.15%. In [5] (setting [11]), this compound displayed a growth, % of control of 6.85%. Also, the cell viability, % of control (lower = more cytotoxic) in experiment [6] amounted to 19.2%. Further, the viability (% of control) in experiment [7] amounted to 7.23%. Besides, the Potency result in experiment [8], in experiment [9] and in experiment [10] was “inactive” throughout.

For `O=C(Nc1cccc(Cl)c1)Nc1ncc(CCNc2ncnc3ccsc23)s1`, in [1], the remaining proliferation (% of control), lower = more inhibition is -0.601%. Besides, the parasite growth, % of DMSO control in experiment [2] (setting [11]) is 15.2%. The same compound came in with a parasite growth remaining, % of DMSO control (lower = more inhibition) in experiment [3] (setting [11]) of 67.5%. The same compound displayed a parasite growth, % of control (lower = inhibition) in experiment [4] (setting [11]) of 39%. This compound showed a growth, % of control in [5] (setting [11]) of 5.75%. For the same compound, the cell viability, % of control (lower = more cytotoxic) in experiment [6] amounted to 122%. Also, the viability (% of control) in experiment [7] stood at 20.2%. The Potency entry in experiment [8] and in [9] was “inactive” in each case. In [10], the Potency is 1180 nM (active).

In [2] (setting [11]), `NS(=O)(=O)c1cc(Cl)c(Cl)c(S(N)(=O)=O)c1` returned a parasite growth, % of DMSO control of 101%. Also, in [3] (setting [11]), the parasite growth remaining, % of DMSO control (lower = more inhibition) was 58.8%. In [4] (setting [11]), this compound registered a parasite growth, % of control (lower = inhibition) of 88.2%. In [5] (setting [11]), this compound registered a growth, % of control of 98.5%. Also, in experiment [6], the cell viability, % of control (lower = more cytotoxic) was determined as 166%. In addition, the viability (% of control) in [7] stood at 125%. Besides, the Potency result in experiment [8], in [9] and in [10] was “inactive” throughout.

In the case of `COc1nc(C)cnc1NS(=O)(=O)c1cccnc1-c1ccc(-c2nnco2)cc1`, the remaining proliferation (% of control), lower = more inhibition in experiment [1] was determined as 91.9%. Further, the parasite growth, % of DMSO control in experiment [2] (setting [11]) was 100%. The compound further gave a parasite growth, % of control (lower = inhibition) in [4] (setting [11]) of 74.5%. In experiment [5] (setting [11]), the growth, % of control was 100%. In [6], the cell viability, % of control (lower = more cytotoxic) turned out to be 379%. In addition, the viability (% of control) in [7] was found to be 142%. Besides, the Potency result in experiment [8], in experiment [9] and in [10] was “inactive” throughout.

On to `Nc1ccc(-c2ccc3ncc4ccc(=O)n(-c5cccc(C(F)(F)F)c5)c4c3c2)cn1`, for which the remaining proliferation (% of control), lower = more inhibition in experiment [1] is -1.3%. The compound also had a parasite growth, % of DMSO control in experiment [2] (setting [11]) of 4.25%. In [3] (setting [11]), this compound showed a parasite growth remaining, % of DMSO control (lower = more inhibition) of 5.9%. The same compound returned a parasite growth, % of control (lower = inhibition) in experiment [4] (setting [11]) of 9.23%. The compound also yielded a growth, % of control in experiment [5] (setting [11]) of 2.97%. In addition, the cell viability, % of control (lower = more cytotoxic) in experiment [6] was 6.66%. In addition, the viability (% of control) in experiment [7] is 3.86%. The Potency result in experiment [8] and in experiment [9] was “inactive” each time. In addition, in experiment [10], the Potency was 14.8 nM (active).

Take `COc1cc(CNC(=O)CCCCC=CC(C)C)ccc1O`: the cell viability, % of control (lower = more cytotoxic) in experiment [6] turned out to be 145%. Also, the viability (% of control) in [7] stood at 27.5%. Also, the Potency result in experiment [8] and in experiment [9] was “inactive” throughout. Also, the Potency in [10] is 5900 nM (active).
